Assay outcomes as filed in PubChem BioAssay.
ELG1 repair inh: blocks ELG1-dependent DNA repair in HEK293T cells; HEK293T ELG1-luciferase reporter, luminescence, 16 h; DNA damage induced by 5-fluorouridine; Potency, µM (series often up to 46.1 µM), inactives show top-dose activity change, negative = inhibition, actives largely listed as inhibitors; hit rate 2.3% among 330,000; AID 504467; also: % is scaled to controls: 0 for no effect and ±100 for the full control effect; nearly all actives have a fitted effect of over 55% in size
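Luminescence from the luciferase reporter, measured 30 min after ONE-Glo reagent at room temperature, was the read-out. Beforehand, 2,000 cells per well were exposed for 16 hr at 37 °C to 5-fluorouridine together with compound or vehicle.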
Rab9 prom act: Rab9 promoter activation; Huh7 Rab9 promoter-luciferase reporter, luminescence, 24 h; Potency, µM (doses to about 9.22 µM), for inactives: top-dose activation, negative = inhibition, most hits filed as activators; AID 485297; hit rate 2.8% among 320,000; also: % of control where 0% means no effect; nearly all actives have a fitted effect of over 60% in size
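Luminescence from Amplite-detected luciferase (10 minutes, ambient) reports Rab9 promoter activation. Before that, stable Rab9-luciferase Huh7 cells (1500/well, reduced-serum OP-MEM I plus 10% FBS) were exposed to compound for 24 hours at 37C.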
NPC1 promoter act: NPC1 promoter activation. Huh7 NPC1 promoter luciferase reporter, 24 h. Potency, µM (doses to about 9.22 µM), for inactives: top-dose activation, most hits filed as activators. hit rate 2.4% among 320,000; also: % of control where 0% means no effect; nearly all actives have a fitted effect of over 60% in size
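Cells: Huh7 expressing luciferase under the NPC1 promoter, 1500/well. Seeded 2 h, compound added, incubated 24 h at 37 °C. Luciferase reagent, 10 min ambient, then luminescence.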
FLuc modulator: inhibits or activates purified firefly luciferase, miR-21 counter-screen. P08659. purified FLuc, Km substrates, luminescence inhibition. Potency, µM (series often up to 57.5 µM), inactives show top-dose activity change, negative = inhibition, hits mostly inhibitors. hit rate 6.9% among 360,000;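 also: plate controls were vehicle for no effect and reference inhibitor for full effect; nearly all actives have a fitted effect of over 55% in size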
Target sequence (P08659 whole entry, looked up): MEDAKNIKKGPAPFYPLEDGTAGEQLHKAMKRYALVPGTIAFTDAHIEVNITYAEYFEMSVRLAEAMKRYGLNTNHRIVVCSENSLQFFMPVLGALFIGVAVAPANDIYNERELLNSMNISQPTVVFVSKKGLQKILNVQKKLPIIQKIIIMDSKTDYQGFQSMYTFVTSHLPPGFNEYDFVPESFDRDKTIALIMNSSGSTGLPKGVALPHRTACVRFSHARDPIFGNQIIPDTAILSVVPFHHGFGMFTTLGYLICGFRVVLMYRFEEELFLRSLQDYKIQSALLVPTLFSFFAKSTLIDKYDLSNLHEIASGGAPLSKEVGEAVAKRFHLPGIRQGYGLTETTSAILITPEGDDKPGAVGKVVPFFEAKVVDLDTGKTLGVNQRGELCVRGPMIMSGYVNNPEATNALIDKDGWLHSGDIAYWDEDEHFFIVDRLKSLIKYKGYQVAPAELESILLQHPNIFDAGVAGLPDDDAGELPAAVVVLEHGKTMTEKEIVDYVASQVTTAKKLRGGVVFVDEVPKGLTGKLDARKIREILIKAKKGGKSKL
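Purified P. pyralis luciferase, 10 nM final, with Km-level 10 uM D-luciferin and 10 uM ATP in 50 mM Tris acetate pH 7.5, 10 mM Mg acetate, 0.01% Tween-20, 0.05% BSA; 6-point qHTS titration about 60 µM downward; luminescence read.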
SMN2 splice enh: increases expression of the SMN2 splice variant. HEK293 SMN2-luciferase splicing reporter, luminescence, 30-36 h. Potency, µM (doses to about 46.1 µM), for the others: top-dose activity change, positive = activation, most hits filed as activators. hit rate 2.8% among 210,000. AID 1458; also: % of control where 0% means no effect; nearly all actives have a fitted effect of over 55% in size
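HEK293 cells carry an SMN2 […]–luciferase reporter in which exon 7 inclusion puts luciferase in frame. Cells were plated 10-12 h before compound addition, then incubated 30-36 h at 37C. ONE-Glo luminescence was read; sodium butyrate at 4.5 mM final served as control.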
ELG1 genotoxic: induces genotoxicity in HEK293T cells with luciferase-tagged ELG1; hit rate 1.3% among 330,000; HEK293T ELG1-luciferase reporter, luminescence, 16 h; Potency, µM (series often up to 46 µM), inactives show at the top dose activity change, positive = activation, most hits filed as activators; also: % of control where 0% means no effect; nearly all actives have a fitted effect of over 60% in size
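Reporter readout depends on ELG1 protein level, which increases with genetic stress. After 16 hr compound exposure at 37 °C, luciferase activity was quantified using ONE-Glo.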
Active calls of the source: *; ? = inconclusive; / = no result shown; [ ] = remark or other dose. Compounds with a hit are over-represented: about 9.4% of the library has one in this group of screens. Calls follow the shape of the dose curve; as a rule, active = well fitted curve in the direction sought with a large enough effect; inconclusive = small, poorly fitted or top-dose-only effect, or another doubt; inactive = no such curve, though single readings can be large; an effect the other way counts as inactive or inconclusive. Potency is read from the fitted curve at half-maximal effect.

SMILES | ELG1 repair inh | Rab9 prom act | NPC1 promoter act | FLuc modulator | SMN2 splice enh | ELG1 genotoxic
COc1ccc(Nc2nc3ccccc3n2C)cc1 | ? | 3.16µM* | 2.51µM* | 15.1µM* | / | 25.4%
Oc1ccc(Nc2nc(-c3ccccc3F)nc3ccccc23)cc1 | -2.9% | 3.3% | 3.1% | -5.6% | / | -7.0%
COC(=O)N/N=C/c1cc(N=Nc2ccccc2)ccc1O | 11.7% | 9.6% | 14.3% | ? | / | 8.7%
CCCCc1ccc(-c2nc(-c3ccncc3)no2)cc1 | ? | 0.355µM* | 0.447µM* | 1.9µM* | 12.6µM* | 23.1µM*
CCC1CN(C(=O)C2CCN(S(=O)(=O)c3c(C)noc3/C=C/c3ccccc3F)CC2)c2cc(Cl)ccc2O1 (configuration not stated) | / | / | / | -2.1% | / | /
COc1cccc(-c2nc(SCC(=O)NCC3CCCO3)c(-c3ccc(Cl)cc3)[nH]2)c1 (configuration not stated) | / | / | / | -10.3% | -8.5% | /
CC1CN(C(=O)c2ccc(COc3ccccc3Cl)o2)CC(C)O1 (configuration not stated) | ? | -2.8% | -1.0% | -3.2% | / | -2.3%
O=c1[nH]c2ccccc2c(O)c1-[n+]1ccccc1 | 10.7% | -2.7% | 1.8% | 3.1% | / | 1.2%
COC(=O)c1ccc(OC)c(Cn2c(=O)n(-c3cccc(Cl)c3)c(=O)c3c2c2cc(C)ccc2n3C)c1 | / | / | / | -2.1% | -6.5% | /
CCCCCc1nnc(NC(=O)C2=COCCO2)s1 | ? | 2.24µM* | 2.82µM* | 19µM* | / | ?
COc1ccccc1-c1ccc(NC2CCCC2)nn1 | ? | ? | 26.4% | 13.5µM* | 11.2µM* | ?
Cc1ccc(S(=O)(=O)N(CC(=O)Nc2cccnc2)c2cc(Cl)ccc2C)cc1 | / | / | / | -8.3% | -36.2% | /
CC(=O)Cc1nsc(NC(=O)c2ccc(-c3cc(Cl)ccc3Cl)o2)n1 | ? | -1.0% | -10.9% | 13.5µM* | -13.8% | -6.2%
CCn1c(C(=O)Nc2ccc(C)cc2C)cc2sc(Cl)cc21 | / | / | / | -3.2% | -32.9% | /
Cc1ccc(-c2noc(C3CCCCC3)n2)cc1 | ? | ? | 3.98µM* | ? | 22.1% | ?
O=C(Nc1ccccc1C(=O)O)c1cc(S(=O)(=O)N2CCOCC2)cs1 | 19.6% | 4.4% | 0.6% | 19µM* | 8.6% | 0.6%
COc1ccc(-c2cc(C(=O)Nc3cc(C)ccc3O)no2)cc1 | ? | 19.5% | ? | -8.1% | / | 20.6µM*
O=C(COC(=O)c1ccco1)Nc1nc2ccc([N+](=O)[O-])cc2s1 | -18.6% | 0.9% | -1.9% | 19µM* | / | -3.7%
O=C(NCCCN1CCN(Cc2ccccc2)CC1)C1CCN(c2nnc(-n3cccc3)s2)CC1 | 7.08µM* | -14.7% | -9.7% | ? | -58.3% | -9.2%
N#C/C(=C\c1ccc(OC(=O)c2ccc(Br)s2)cc1)c1nc2ccccc2[nH]1 | ? | ? | ? | -4.1% | 12.6µM* | 18.1%
O=C(O)[C@H]1CCCC[C@@H]1C(=O)Nc1nc2ccccc2[nH]1 | / | / | / | / | -5.5%[9.22 µM] | /
O=C(Nc1ccc(F)c(Cl)c1)N1CCC(CN2CCc3ccccc3C2)CC1 | / | / | / | -2.2% | / | /
C#CCN1C(=O)S/C(=C\c2ccc(-c3ccc(C(=O)O)cc3C)o2)C1=O | ? | 2.51µM* | 1.12µM* | 7.57µM* | / | ?
O=C1/C(=C/c2cccc([N+](=O)[O-])c2)CSc2ccc(Cl)cc21 | -1.3% | -2.6% | -1.0% | -13.4% | / | 6.9%
COc1ccc(-n2c(=O)c3c4c(sc3n(Cc3ccc(F)cc3)c2=O)CCCC4)c(OC)c1 | / | / | / | 0.4% | -9.9% | /
CC(=NC1CCCCC1)c1ccccc1O | / | / | / | / | -1.0%[9.22 µM] | /
O=C1c2ccccc2C(=O)N1c1ccc(Cc2ccc(N3C(=O)c4ccccc4C3=O)cc2)cc1 | / | / | / | / | 3.7%[9.22 µM] | /
CCOC(=O)c1ccc(NC(=O)c2cc(=O)c3cc(CC)ccc3o2)cc1 | / | / | / | 0.9% | 17.3% | /
